Experimental findings from PubChem BioAssay (EPA / NIEHS) are described below.

Structures are written as SMILES. Inconclusive results are not listed. Activity calls are given as the source filed them. The calls were made as follows: active = hit-call score of the fitted dose curve at least 0.9, where 1 is the maximum; inconclusive = response in the unintended direction; inactive = score below 0.9.

rat Vasopressin 1 Receptor (V1), Avpr1a (gene 25107), sequence (P30560 whole entry, looked up): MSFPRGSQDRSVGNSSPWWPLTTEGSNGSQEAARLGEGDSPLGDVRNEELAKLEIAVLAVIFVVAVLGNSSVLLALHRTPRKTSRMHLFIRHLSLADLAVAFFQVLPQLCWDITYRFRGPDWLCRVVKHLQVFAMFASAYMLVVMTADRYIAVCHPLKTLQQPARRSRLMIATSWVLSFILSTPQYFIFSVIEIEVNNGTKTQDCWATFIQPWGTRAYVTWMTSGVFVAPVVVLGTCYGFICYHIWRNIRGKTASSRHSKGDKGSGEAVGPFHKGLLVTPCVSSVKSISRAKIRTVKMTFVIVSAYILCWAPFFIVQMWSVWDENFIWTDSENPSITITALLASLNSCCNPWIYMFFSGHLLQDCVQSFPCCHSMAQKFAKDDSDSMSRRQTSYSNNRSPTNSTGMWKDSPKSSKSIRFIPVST
rat Neurokinin-3 Receptor (NK3), Tacr3 (gene 24808), sequence (P16177 whole entry, looked up): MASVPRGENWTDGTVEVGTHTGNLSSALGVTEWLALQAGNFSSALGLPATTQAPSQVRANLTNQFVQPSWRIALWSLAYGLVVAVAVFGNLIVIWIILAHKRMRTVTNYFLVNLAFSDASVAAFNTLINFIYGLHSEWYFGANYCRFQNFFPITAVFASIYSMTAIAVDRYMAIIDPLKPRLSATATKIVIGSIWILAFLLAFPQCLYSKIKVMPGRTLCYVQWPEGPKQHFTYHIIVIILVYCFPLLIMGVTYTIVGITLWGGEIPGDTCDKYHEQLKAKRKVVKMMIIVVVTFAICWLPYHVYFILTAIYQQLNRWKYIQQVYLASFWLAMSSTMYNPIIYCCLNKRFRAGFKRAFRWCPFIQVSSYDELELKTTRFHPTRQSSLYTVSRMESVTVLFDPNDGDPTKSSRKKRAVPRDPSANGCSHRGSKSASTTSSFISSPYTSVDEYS
rat Glutamate, AMPA Site (AMPA), Gria1 (gene 50592), sequence (P19490 whole entry, looked up): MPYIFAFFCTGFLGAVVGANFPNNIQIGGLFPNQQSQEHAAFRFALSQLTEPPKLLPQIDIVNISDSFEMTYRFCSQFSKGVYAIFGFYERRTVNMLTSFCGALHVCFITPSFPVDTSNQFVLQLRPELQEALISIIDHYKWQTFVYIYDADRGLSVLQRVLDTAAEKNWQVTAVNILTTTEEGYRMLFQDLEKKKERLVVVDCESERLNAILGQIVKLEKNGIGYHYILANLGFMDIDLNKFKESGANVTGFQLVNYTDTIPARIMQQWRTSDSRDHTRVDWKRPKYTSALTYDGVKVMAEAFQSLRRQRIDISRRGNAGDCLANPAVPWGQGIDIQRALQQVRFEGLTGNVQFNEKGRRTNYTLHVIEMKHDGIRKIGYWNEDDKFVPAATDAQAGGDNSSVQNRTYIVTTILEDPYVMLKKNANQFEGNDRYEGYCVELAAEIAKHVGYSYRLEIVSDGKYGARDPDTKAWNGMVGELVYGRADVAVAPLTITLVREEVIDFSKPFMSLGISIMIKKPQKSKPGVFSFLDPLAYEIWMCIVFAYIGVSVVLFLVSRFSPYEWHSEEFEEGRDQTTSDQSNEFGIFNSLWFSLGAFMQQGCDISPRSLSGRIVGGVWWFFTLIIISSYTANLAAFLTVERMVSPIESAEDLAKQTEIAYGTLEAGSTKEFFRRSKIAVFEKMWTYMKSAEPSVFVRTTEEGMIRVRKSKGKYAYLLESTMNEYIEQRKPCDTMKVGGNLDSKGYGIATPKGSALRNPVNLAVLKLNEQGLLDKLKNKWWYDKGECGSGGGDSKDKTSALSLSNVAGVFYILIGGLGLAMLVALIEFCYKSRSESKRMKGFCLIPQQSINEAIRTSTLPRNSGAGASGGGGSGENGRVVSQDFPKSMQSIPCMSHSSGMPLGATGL

One experiment has as its target rat Neurokinin-3 Receptor (NK3), Tacr3 (gene 24808) (UniProt P16177). In words: NVS_GPCR_rNK3: NovaScreen (NVS) G Protein-Coupled Receptor Assay for rat Neurokinin-3 Receptor (NK3) (AID 2283310). An outline of the steps: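 Filter-based radioligand displacement on rat cortex membrane preparations, read by scintillation 2 h post-dose. Chemicals first tested in duplicate at 25 uM; actives followed up in concentration series with a 50 uM maximum.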
Turning to `CC(O)CC(C)(C)O` (stereo unspecified), the compound was called inactive.
As usually defined, the AC50 is the concentration at which the activity in the assay is half-maximal. Consider `CCCOC(=O)c1cc(O)c(O)c(O)c1`, for which the AC50 was 7.59 µM (active).
Consider `CCCCCCCCOC(=O)c1cc(O)c(O)c(O)c1`, for which the compound was classed as inactive.

In another experiment the target is rat Opioid Receptor, Non-selective Sodium (Na+) Binding, Oprm1 (gene 25601) (UniProt P33535). As to the kind of experiment: NVS_GPCR_rOpiate_NonSelectiveNa: NovaScreen (NVS) G Protein-Coupled Receptor Assay for rat Opioid Receptor, Non-selective Sodium (Na+) Binding (AID 2283311). A digest of the protocol: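 Filtration radioligand binding on rat forebrain membrane preparations, read 1.5 h after dosing. Single-concentration 25 µM primary screen in duplicate, followed by singleton concentration series to 50 µM max for actives; DMSO baseline.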
rat Opioid Receptor, Non-selective Sodium (Na+) Binding, Oprm1 (gene 25601), sequence (P33535 whole entry, looked up): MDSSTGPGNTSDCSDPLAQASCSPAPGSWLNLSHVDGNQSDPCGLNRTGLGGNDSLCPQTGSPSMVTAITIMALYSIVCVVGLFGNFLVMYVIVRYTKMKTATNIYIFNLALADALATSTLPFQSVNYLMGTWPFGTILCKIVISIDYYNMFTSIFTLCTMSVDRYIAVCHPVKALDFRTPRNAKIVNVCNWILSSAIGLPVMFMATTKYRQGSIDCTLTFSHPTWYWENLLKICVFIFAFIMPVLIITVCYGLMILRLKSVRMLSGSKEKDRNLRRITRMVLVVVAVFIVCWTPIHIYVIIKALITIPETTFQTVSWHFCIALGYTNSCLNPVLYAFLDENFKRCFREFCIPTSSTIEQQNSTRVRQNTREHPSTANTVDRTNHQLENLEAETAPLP
For `CC(O)CC(C)(C)O` (stereo unspecified), the result was inactive.
Still for that read-out and setting: in the case of `Clc1ccccc1C(c1ccccc1)(c1ccccc1)n1ccnc1` it was “inactive”; in that of `CC(C)(c1cc(Br)c(O)c(Br)c1)c1cc(Br)c(O)c(Br)c1`, “inactive”.
Turning to `CCCCOC(=O)c1ccc(O)cc1`, the AC50 is 25 µM (active).
Regarding `C[C@]12CC[C@@H]3c4ccc(O)cc4CC[C@H]3[C@@H]1CC[C@H]2O`, the result was inactive.
Turning to `C[C@]12CC[C@@H]3c4ccc(O)cc4CC[C@H]3[C@@H]1CCC2=O`, the AC50 was 13.9 µM (active).
In the case of `O=c1c(-c2ccc(O)cc2)coc2cc(O)cc(O)c12`, the compound was classed as inactive.

A further experiment addresses rat Vasopressin 1 Receptor (V1), Avpr1a (gene 25107) (UniProt P30560). As to the kind of experiment: NVS_GPCR_rV1: NovaScreen (NVS) G Protein-Coupled Receptor Assay for rat Vasopressin 1 Receptor (V1) (AID 2283316). An outline of the steps: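 Concentration-response up to 50 uM for chemicals passing a threshold such as 30% inhibition in an initial duplicate 25 uM screen. Displacement of radioligand from rat liver membranes measured after 1.5 h by filtration and scintillation.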
As to `O=C1O[C@H]([C@@H](O)CO)C(O)=C1O`, the AC50 is 6.57 µM (active).
On the same count and under the same terms, for `Clc1ccccc1C(c1ccccc1)(c1ccccc1)n1ccnc1` the value was 36.5 µM (active); for `Cc1c2ccccc2c(C)c2c1ccc1ccccc12`, 25 µM (active).

In a further experiment the target is rat Opioid Receptor, Non-selective Binding, Oprm1 (gene 25601) (UniProt P33535). As to the kind of experiment: NVS_GPCR_rOpiate_NonSelective: NovaScreen (NVS) G Protein-Coupled Receptor Assay for rat Opioid Receptor, Non-selective Binding (AID 2283318). A digest of the protocol: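 Filter-based radioligand displacement using rat forebrain membrane preparations, measured 1.5 h post-dosing. Single-concentration duplicate screen at 25 uM, follow-up in concentration series; activity taken as signal loss relative to DMSO.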
rat Opioid Receptor, Non-selective Binding, Oprm1 (gene 25601), sequence (P33535 whole entry, looked up): as above
Take `Clc1ccccc1C(c1ccccc1)(c1ccccc1)n1ccnc1`: the call was inactive.
Turning to `O=C(O)Cc1cc(I)c(Oc2ccc(O)c(I)c2)c(I)c1`, the result was inactive.
As to `CC/C(=C(/CC)c1ccc(O)cc1)c1ccc(O)cc1`, the AC50 was 12 µM (active).

The target in the next experiment is Sodium channel protein type 1 subunit alpha (Rattus norvegicus) (UniProt P04774). In words: NVS_IC_rNaCh_site2: NovaScreen (NVS) Ion Channel Assay for rat Sodium Channel, Site 2 (NaCh) (AID 2283322).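 Also: hit means loss of radioligand binding signal relative to DMSO so AC50 marks displacement.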 A digest of the protocol:
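Initial duplicate single-point testing at 25 uM, followed by concentration-response runs for actives. Binding of radioligand to rat forebrain membranes quantified after 1 h via filter-based radiodetection.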
Take `NC(=O)c1nc(-c2cccc(-c3cc(F)ccc3OCC(F)(F)C(F)(F)F)c2)n[nH]1`: the AC50 was 0.574 µM (active).
Turning to `CC(O)CC(C)(C)O` (stereo unspecified), the compound was called inactive.
Turning to `CCCCCCCCN(C)CCCCCCCC`, the AC50 was 11.8 µM (active).
As to `CCCCCCCCOC(=O)c1cc(O)c(O)c(O)c1`, the AC50 is 17.7 µM (active).

The next experiment concerns the target rat Glutamate, AMPA Site (AMPA), Gria1 (gene 50592) (UniProt P19490). As to the kind of experiment: NVS_LGIC_rAMPA: NovaScreen (NVS) Ligand-Gated Ion Channel Assay for rat Glutamate, AMPA Site (AMPA) (AID 2283324). A digest of the protocol:
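Screening at 25 uM in duplicate preceded concentration series reaching 50 uM for qualifying compounds. Radioligand displacement on rat forebrain membranes, 1 h, filter-based scintillation readout; reduced binding relative to DMSO.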
Consider `CCCCCCCCCC(=O)O`, for which the outcome was inactive.
Still for that read-out and setting: for `CCCCOC(=O)c1ccc(O)cc1` the value was “inactive”.
On the same count and under the same terms, for `CC/C(=C(/CC)c1ccc(O)cc1)c1ccc(O)cc1` the value was “inactive”.

For another experiment, the target named is rat Thyrotropin Releasing Hormone Receptor (TRH), Trhr (gene 25570) (UniProt Q01717). As to the kind of experiment: NVS_GPCR_rTRH: NovaScreen (NVS) G Protein-Coupled Receptor Assay for rat Thyrotropin Releasing Hormone Receptor (TRH) (AID 2283329).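 Also: hit means lower bound tracer signal versus DMSO baseline.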 A digest of the protocol: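 Cell-free radioligand binding on rat forebrain membranes; bound tracer measured by filter-based scintillation counting 4 hours after dosing. Loss of signal versus DMSO baseline indicates displacement; primary screen at 25 uM in duplicate, actives then run in concentration series.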
rat Thyrotropin Releasing Hormone Receptor (TRH), Trhr (gene 25570), sequence (Q01717 whole entry, looked up): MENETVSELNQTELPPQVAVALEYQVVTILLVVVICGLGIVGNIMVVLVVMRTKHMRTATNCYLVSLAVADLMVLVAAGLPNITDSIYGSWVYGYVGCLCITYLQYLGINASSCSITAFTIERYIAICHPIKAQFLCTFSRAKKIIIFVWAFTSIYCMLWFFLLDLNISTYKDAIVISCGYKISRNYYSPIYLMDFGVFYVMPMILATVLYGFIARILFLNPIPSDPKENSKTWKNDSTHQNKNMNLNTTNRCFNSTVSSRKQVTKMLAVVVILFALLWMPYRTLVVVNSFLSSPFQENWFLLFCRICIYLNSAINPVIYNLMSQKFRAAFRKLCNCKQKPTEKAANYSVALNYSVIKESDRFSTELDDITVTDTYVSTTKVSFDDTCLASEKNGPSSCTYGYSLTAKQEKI
For `Cc1oc2c(NC(=O)c3c(Cl)cccc3Cl)cccc2c1C(C)(C)O`, the call was inactive.
On the same count and under the same terms, for `CC(O)CC(C)(C)O` (stereo unspecified) the value was “inactive”; for `CCCCCc1ccc(N)cc1`, “inactive”.
